Screening data (PubChem BioAssay)
The list is not random: actives were taken first. Their share in the collection is about 14%.
Pf growth 48h: P. falciparum growth inhibition at 48 hours (one generation). Potency, µM (series often up to 28.7 µM), without a hit: at the top dose activity change, negative = inhibition, most hits filed as inhibitors. hit rate 5.9% among 310,000. P. falciparum luciferase growth in erythrocytes, 48 h; further: potency means the concentration at half of the fitted maximal effect
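Parasite viability was followed by luminescence of a genomically integrated firefly luciferase. Cultures held 0.1% parasitemia at 2% hematocrit (final), incubated under 5% CO2 at 37 C.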
FBPA Giardia inh: blocks Giardia fructose-bisphosphate aldolase activity. Potency, µM (highest dose often 59.6 µM), inactives show at the highest dose activity, negative = inhibition, usual class: inhibitors. A8B2U2. hit rate 0.71% among 290,000. purified Giardia FBPA; further: potency means the concentration at half of the fitted maximal effect; nearly all actives have a fitted effect of over 55% in size
Target sequence (A8B2U2 whole entry, looked up): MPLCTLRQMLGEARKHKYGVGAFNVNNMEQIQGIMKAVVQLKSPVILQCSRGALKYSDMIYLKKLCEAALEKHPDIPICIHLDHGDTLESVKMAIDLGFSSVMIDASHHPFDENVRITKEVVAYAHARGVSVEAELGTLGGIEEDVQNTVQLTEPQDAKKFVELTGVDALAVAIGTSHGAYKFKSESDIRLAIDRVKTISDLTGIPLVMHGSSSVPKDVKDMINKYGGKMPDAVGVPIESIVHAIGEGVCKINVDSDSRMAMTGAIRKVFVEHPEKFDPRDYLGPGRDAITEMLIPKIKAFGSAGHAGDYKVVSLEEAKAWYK
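40 nM FBPA preincubated 10 min at RT with compound (up to 57.5 uM final), then substrate plus GAPDH/TPI/NAD/arsenate coupling and diaphorase/resazurin added. Fluorescence read after 20 min at RT, 525/598 nm.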
HCMV inh: human cytomegalovirus inhibition | activity change, negative = inhibition, % at 57.5 µM | HFF cells, HCMV-luciferase reporter, 72 h; stronger effect = lower value | hit rate 4.5% among 410,000 | AID 1259415; in the data active means activity change below about -60%; inconclusive means no clear call, values can overlap the other calls; inactive means above about -39%
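Two compound doses tested in HFFs infected with HCMV-luciferase, MOI 1 PFU/cell, 72 h at 37C. Lysate luminescence read with OneGlo; data normalized against buffer-only and 10uM Salinomycin inhibitor controls.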
Pf growth 96h: inhibits malaria parasite growth, 96 h; Potency, µM (series often up to 28.7 µM), inactives show top-dose activity change, negative = inhibition, actives largely listed as inhibitors; hit rate 6.9% among 320,000; P. falciparum luciferase reporter growth, 96 h; further: potency means the concentration at half of the fitted maximal effect
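Readout is luminescence from an integrated firefly luciferase in P. falciparum. Red cells, 2% hematocrit and 0.05% parasitemia final, were cultured with compound through two parasite generations (96 hours) at 37 C, 5% CO2.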
Sm TGR inh: blocks Schistosoma mansoni thioredoxin glutathione reductase | purified TGR, DTNB reduction, TNB absorbance 405 nm | Potency, µM (top dose mostly 114 µM), for inactives: top-dose activity change, negative = inhibition, hits mostly inhibitors | hit rate 3% among 360,000 | AID 485364; further: potency means the concentration at half of the fitted maximal effect; nearly all actives have a fitted effect of over 60% in size
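Kinetic colorimetric format: TGR-catalysed, NADPH-driven DTNB reduction monitored via TNB absorbance. Enzyme dispensed at 20 nM; compound exposure 15 min at room temperature before reaction start.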
Starred values were filed as active, the others as inactive; ? = inconclusive; / = not tested or not shown. Unless noted, the call rests on the fitted dose curve; in most records, active means well fitted curve in the direction sought with a large enough effect; inconclusive means small, poorly fitted or top-dose-only effect, or another doubt; inactive means no such curve, though single readings can be large; an effect the other way counts as inactive or inconclusive. On the % scale 0 is the no-effect control and ±100 the full control effect.

SMILES | Pf growth 48h | FBPA Giardia inh | HCMV inh | Pf growth 96h | Sm TGR inh
C=CCN=C(C)C1=C(O)CCC1=O | 2.6% | 0.3% | 24.3 | 22.7% | -9.6%
O=C(Cn1nnc2ccccc2c1=O)NC1CCCc2ccccc21 (centres undefined) | 8.2% | 1.1% | -38.6 | 10.4µM* | -9.5%
C=CCn1c(CNC(=O)c2ccco2)nnc1SCC(=O)c1ccc(F)cc1 | 3.9% | -6.1% | -9.6 | ? | -2.7%
COc1ccc(C(O)C(CN2CCOCC2)c2ccccc2)cc1F (centres undefined) | 6.57µM* | -15.0% | -8.0 | ? | -3.7%
CCOC(=O)CCCSc1nnc(CCCCCN2C(=O)c3cccc4cccc(c34)C2=O)o1 | ? | -2.5% | -20.4 | 1.85µM* | 3.1%
CCOc1ccc(-c2nnc(N3CCOCC3)c3ccccc23)cc1 | ? | 5.6% | ? | ? | -3.3%
COC1=C(Nc2ccccc2)C(=O)c2ccccc2C1=O | 5.86µM* | ? | 39.7 | 1.85µM* | -4.7%
CC(C)c1ccccc1NC(=S)NC1CCCCC1 | ? | 5.9% | ? | 4.65µM* | 7.5%
CC(=O)c1ccc(NC(=O)C2C3C=CC(O3)C2C(=O)O)cc1 (centres undefined) | -6.3% | 9.2% | 20.3 | 0.3% | -6.1%
Cc1ccc(-c2cn(S(=O)(=O)c3ccc(C)cc3)nc2N)cc1 | / | 2.7% | 1.0 | ? | -2.0%
Cc1ccc(NS(=O)(=O)c2ccc3c(c2)NC(=O)CCS3)c(C)c1 | 2.62µM* | / | 0.0 | 10.4µM* | -7.1%
Cc1nc(N/N=C/c2cccc(F)c2)cc(N2CCOCC2)n1 | ? | -12.8% | 11.0 | 9.28µM* | 6.2%
Cc1cccc(C(=O)N2CCc3cc(CNC(=O)c4ccc(Br)o4)ccc32)c1 | / | / | -66.6* | / | 2.8%
COc1cc2c(cc1OC)C(C)N(CC(=O)Nc1ccc(S(=O)(=O)N3CCCC3)cc1)CC2 (centres undefined) | 11.7µM* | / | ? | ? | 35.5µM*
CCn1nc(C)cc1C(=O)N1CCCC(N2CCN(c3cccc(Cl)c3)CC2)C1 (centres undefined) | ? | / | -37.0 | ? | 1.9%
Cc1cc(=O)oc2cc(OCC(=O)N3CCN(C(=O)C4COc5ccccc5O4)CC3)c(Cl)cc12 (centres undefined) | -14.5% | / | 0.0 | 13.1µM* | 3.1%
COc1ccc2c(C)cc(=O)[nH]c2c1 | 27.5% | -1.5% | 67.2 | ? | 9.0%
Cc1ccc2nc(/C(C#N)=C/c3ccc(O)c(O)c3)[nH]c2c1 | ? | ? | 90.0 | -2.3% | -0.6%
O=C(CSc1ncc(-c2ccccc2)[nH]1)Nc1cccc(Br)c1 | / | / | -66.2* | / | 6.1%
CCC(C)Sc1ccc([C@@H]2[C@H]3C(=O)N(CC)C(=O)[C@H]3[C@]3(C(=O)OC)CCCN23)cc1OC (some centres undefined) | 11.7µM* | / | -15.5 | 10.4µM* | 0.0%
Cc1nnnn1/C(=C\c1ccccc1)C(=O)OCC(=O)Nc1cccc(S(=O)(=O)N(C)C)c1 | 14.8% | / | -61.2* | 8.2% | ?
COC(=O)c1ccc2c(=O)n(CCN3CCOCC3)c(SCC(=O)Nc3ccc(C)cc3)nc2c1 | 0.0% | / | 7.4 | 11.7µM* | -14.3%
CC(C(=O)Nc1nc(-c2ccc(F)cc2)cs1)N1C(=O)C2CC=CCC2C1=O (centres undefined) | -13.7% | / | -5.2 | 0.0% | 2.0%
CCN1C(=O)C(CC(=O)Nc2ccccc2)S/C1=N\c1ccccn1 (centres undefined) | 43.2% | 1.9% | ? | 22.2% | -0.3%
CCOC(=O)C1CC(CN2C(=O)c3ccccc3C2=O)OC1=O (centres undefined) | / | / | -12.4 | / | /
SMILES | Pf growth 48h | FBPA Giardia inh | HCMV inh | Pf growth 96h | Sm TGR inh
O=C(c1cccnc1)C1Cc2ccccc2C1=O (centres undefined) | ? | ? | 0.0 | 7.38µM* | 10.9%
O=c1[nH][nH]c(=S)n1C1CCCCC1 | ? | 19.9µM* | / | 17.1% | -18.5%
CN(C)CCCNc1cc(C(C)(C)C)nc2c(-c3ccc(Cl)cc3)cnn12 | ? | 0.1% | -102.6* | ? | 19.8%
O=C(O)C1CCCCC1C(=O)NCCc1ccc(F)cc1 (centres undefined) | 21.3% | -2.3% | 8.9 | 9.28µM* | -5.9%
COc1ccc(NC(=O)CN(C)C(=O)c2cn(-c3ccccc3)nc2-c2cccs2)cc1 | ? | / | -1.2 | ? | 2.5%
O=S(=O)(c1ccccc1)c1nc(-c2cccs2)oc1SCc1ccc(F)cc1 | / | / | 15.4 | / | -11.2%
CCOC(=O)C1CCN(Cc2cc(C(C)C)c(O)c(C(C)C)c2)CC1 | ? | 2.0% | 5.6 | 0.415µM* | -25.2%
c1ccc(C(c2nnnn2C2CCCC2)N2CCN(c3ccccc3)CC2)cc1 (centres undefined) | 13.1µM* | -1.4% | -25.0 | ? | -9.7%
O=C(NCc1ccc(F)cc1)c1ccc(CS(=O)(=O)Cc2ccccc2F)o1 | -20.8% | -1.8% | -30.2 | ? | 39.8µM*
COc1cccc(NC(=O)C2CC2)c1 | 21.1% | / | 61.2 | -2.5% | -1.3%
COCc1cc(C)nc2sc3c(=O)n(-c4cc(C)ccc4C)nnc3c12 | / | / | 44.7 | / | 3.1%
CC1(NC(=O)Nc2cccc3ccccc23)CCS(=O)(=O)C1 (centres undefined) | 11.1% | 8.7% | -28.8 | 22.8% | -6.5%
O=C(COc1coc(CN2CCN(c3cccc(Cl)c3)CC2)cc1=O)NC1CCCC1 | 9.28µM* | / | -35.7 | ? | 0.0%
Cc1ccc(C)n1-c1ccc(C(=O)/C=C/N(C)C)cc1 | ? | 0.7% | 24.3 | 14.7µM* | 31.6µM*
CC(=O)Nc1ccc2nc(-c3cccnc3)[nH]c2c1 | 80.2% | -2.8% | -2.5 | 31.7% | 0.1%
O=C(Nc1cccc(-c2ccc(N3CCOCC3)nn2)c1)c1ccc(F)cc1F | 60.0% | / | 25.1 | 53.2% | 0.4%
CCC1CN(C(=O)N2CCC(C(=O)NCc3ccc(OC)cc3OC)CC2)c2cc(C)ccc2O1 (centres undefined) | / | / | 66.7 | / | 17.8%
O=S(=O)(Nc1c(S(=O)(=O)c2ccccc2)c2nc3ccccc3nc2n1C1CCCCC1)c1ccccc1 | 3.7µM* | ? | 34.8 | 9.28µM* | -21.0%
COc1ccc(Cl)cc1NC(=O)CN(C)CC(=O)Nc1cccc(S(=O)(=O)N2CCCC2)c1 | ? | / | -34.6 | 3.29µM* | 2.6%
CC1(C)CC(=O)C=C(c2n[nH]nc2-c2ccc(F)c(F)c2)C1 | / | / | -6.4 | / | /
O=C(NC1CC1)c1ccc(CS(=O)c2ccc(Br)cc2)o1 (centres undefined) | 16.0% | 19.1% | -6.9 | 10.4µM* | -31.1%
COC(=O)c1ccc(CNC(=O)Cn2cnc3c(SC)nc(N)nc32)cc1 | / | / | -12.4 | / | /
O=C1CN(C(=O)COc2ccc(Cl)cc2Cl)C(c2ccccc2)c2cc(F)ccc2N1 (centres undefined) | / | / | ? | / | 5.5%
O=C(NCCCc1ccc(F)cc1)C1CCC(=O)N(CCCN2CCCC2=O)C1 (centres undefined) | 25.4% | 5.9% | ? | 64.0% | -6.5%
Cc1cccc(C(=O)NCC(c2ccc3c(c2)OCO3)N2CCOCC2)c1 (centres undefined) | / | / | 0.1 | / | 25.1µM*
CSc1ccc(CNC(=O)CCn2ccc3cc(S(=O)(=O)N4CCC(C)CC4)ccc32)cc1 | / | / | -7.5 | / | 4.2%
